Shown are actives, neighbours in structure and some others; about 4% of the full set was active somewhere.
UGM FP inh = inhibitors of M. tuberculosis UDP-galactopyranose mutase | P9WIQ1 | purified UGM, fluorescence polarization probe displacement | inhibition, % at 10 µM | 320,000 compounds, 0.06% hits; in the data active = inhibition above about 10%, passing the limit was not always enough; inconclusive = no clear call, values can overlap the other calls
GDH-TPI counter-1 = counter-screen for M. tuberculosis FBA inhibitors: GDH-TPI coupled enzymes; GDH-TPI coupled enzyme counterscreen, NADH absorbance; inhibition, % at 4.8 µM; 360,000 compounds, 1.2% hits; AID 588335; in the data active = inhibition above about 30%;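 note: 0% = DMSO wells and 100% = wells lacking the enzyme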
FBA Mtb inh = inhibitors of M. tuberculosis fructose-bisphosphate aldolase | P9WQA3 | purified M. tuberculosis FBA, fluorescence read-out | inhibition, % at 1 µM | 360,000 compounds, 2.3% hits | AID 588726;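 note: 0% = vehicle and 100% = reference inhibitor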
Rv3671c protease = inhibits the M. tuberculosis serine protease Rv3671c; P9WHR9; 320,000 compounds, 0.048% hits; inhibition, % at 5.96 µM; in the data active = inhibition above about 38%;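 note: extracellular domain of Rv3671c used as enzyme; 0% = enzyme with DMSO and 100% = no enzyme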
Mtb betalactam = beta-lactam sensitization of Mtb H37Rv | M. tuberculosis H37Rv growth with meropenem, percent inhibition | 330,000 compounds, 0.27% hits | inhibition, % at 25 µM; call rule not given here;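 note: growth measured after seven days incubation then overnight dye step; 0% = bacteria only wells and 100% = bacteria with antibiotic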
RecA splice inh = inhibitors of M. tuberculosis RecA intein splicing; P9WHJ3; cell-free RecA intein splicing, fluorescence; inhibition, % (test concentration not listed); 290,000 compounds, 0.75% hits; AID 2221; in the data active = inhibition above about 30%; inconclusive = no clear call, values can overlap the other calls;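 note: 0% = vehicle wells and 100% = reference inhibitor control wells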
Target sequence (P9WHJ3 whole entry, looked up, canonical isoform): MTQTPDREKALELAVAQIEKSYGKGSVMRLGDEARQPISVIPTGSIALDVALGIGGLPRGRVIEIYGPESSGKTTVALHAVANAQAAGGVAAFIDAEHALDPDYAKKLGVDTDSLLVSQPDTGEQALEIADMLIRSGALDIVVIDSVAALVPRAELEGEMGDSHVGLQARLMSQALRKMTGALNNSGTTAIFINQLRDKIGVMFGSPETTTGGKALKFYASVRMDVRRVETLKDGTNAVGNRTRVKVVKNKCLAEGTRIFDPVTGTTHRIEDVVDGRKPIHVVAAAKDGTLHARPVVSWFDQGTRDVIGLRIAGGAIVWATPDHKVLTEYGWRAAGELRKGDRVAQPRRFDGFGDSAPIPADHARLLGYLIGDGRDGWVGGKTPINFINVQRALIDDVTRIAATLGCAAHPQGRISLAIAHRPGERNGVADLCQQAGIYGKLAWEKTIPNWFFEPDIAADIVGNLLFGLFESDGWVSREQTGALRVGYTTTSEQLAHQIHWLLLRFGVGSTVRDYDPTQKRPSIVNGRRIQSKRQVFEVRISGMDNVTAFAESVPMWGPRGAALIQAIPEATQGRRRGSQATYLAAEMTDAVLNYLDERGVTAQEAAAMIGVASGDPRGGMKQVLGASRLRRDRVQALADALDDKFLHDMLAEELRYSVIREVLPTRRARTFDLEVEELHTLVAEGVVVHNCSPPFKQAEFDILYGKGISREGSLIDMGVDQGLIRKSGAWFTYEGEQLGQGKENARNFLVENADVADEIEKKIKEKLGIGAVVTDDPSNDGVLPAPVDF
Mtb FBA inh conf = confirmation of M. tuberculosis fructose-bisphosphate aldolase inhibitors. shares compounds with FBA Mtb inh. purified M. tuberculosis FBA, fluorescence read-out. inhibition, % at 1 µM. 5,600 compounds, 78% hits;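 note: 0% = vehicle wells and 100% = reference inhibitor wells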
GDH-TPI counter-2 = inhibits GDH-TPI coupling enzymes, flagging Mtb FBA hits; shares compounds with FBA Mtb inh; 5,600 compounds, 81% hits; inhibition, % at 1 µM; GDH-TPI coupled enzyme counterscreen, fluorescence; in the data active = inhibition above about 10%
GDH-TPI dose = inhibits GDH-TPI coupling enzymes in dose response. shares compounds with FBA Mtb inh. GDH-TPI coupled enzyme assay, fluorescence, artifact counterscreen. IC50, µM. 170 compounds, 79% hits. AID 652145; call rule not given here
An asterisk follows results filed as active; ? = inconclusive; nt = not tested or not shown; + = active, no number. Cut-off read from the data, not from the text of the source, unless noted: active = inhibition above about 27%; inactive = the rest.

SMILES	UGM FP inh	GDH-TPI counter-1	FBA Mtb inh	Rv3671c protease	Mtb betalactam	RecA splice inh	Mtb FBA inh conf	GDH-TPI counter-2	others
CN(C)c1ccc(-c2ccnc3c2CC(C)(C(=O)NCC2CCOCC2)O3)cc1 (stereo not drawn)	nt	15	48*	nt	nt	nt	114*	98*
O=C(NC(=S)Nc1cccc2ncccc12)c1ccco1	2	-7	-4	-1	-1	8	nt	nt
O=C(CCS(=O)(=O)c1ccc2c(c1)NC(=O)CS2)NCc1cccs1	1	14	2	-5	0	0	nt	nt
Cc1cc(NC(=O)COn2nnc3ccc(Cl)cc32)no1	2	-3	-2	-5	-7	-5	nt	nt
CC1CN(C(=O)COc2ccc3ccccc3c2Br)CC(C)O1 (stereo not drawn)	2	1	4	1	-3	2	nt	nt
CC1CC(NC(=O)c2cc3c(=O)n4ccccc4nc3n2C)CC(C)(C)C1 (stereo not drawn)	1	7	72*	2	3	-205	71*	62*
COc1ccc(C(=O)NCCNc2nc3c(C)cccc3cc2C#N)cc1OC	1	-15	29*	3	-3	-29	+	+
COc1ccccc1N1CCN(C(=O)COc2cccc(C)c2C)CC1	nt	1	2	-5	5	-2	nt	nt
COc1ccc2oc(C(=O)OCC(=O)NC3(C#N)CCCC3)c(C)c2c1	-5	-3	35*	0	4	1	+	+
Cc1cc(OCc2ccc([N+](=O)[O-])cc2)c2c3c(c(=O)oc2c1)CCCC3	nt	2	6	3	1	0	nt	nt
O=C(COc1ccc2c3c(c(=O)oc2c1)CCC3)Nc1ccc(CCO)cc1	-2	10	9	-5	8	-5	nt	nt
O=c1cc(CCl)[nH]c2nc3ccccc3n12	-2	21	47*	-1	-1	6	169*	112*
Cc1cc2c(cc1S(=O)(=O)N(C)Cc1ccccc1)OCC(=O)N2	-2	4	1	8	-9	-1	nt	nt
CCCCc1cc(=O)oc2cc(C)cc(OCC(=O)Nc3ccccn3)c12	1	14	34*	0	2	0	9	2
Cc1oc(C)c(C(=O)Nc2ccc(CC(=O)O)cc2)c1C(=O)Nc1ccc(CC(=O)O)cc1	7	-3	48*	4	1	0	13	-5	GDH-TPI dose=>10
CCc1cc(=O)oc2cc(C)cc(OCC(=O)NCc3cccnc3)c12	-2	-1	72*	1	-8	0	+	+
Cc1ccc(C2N(C)C(=O)c3ccccc3N2C)cc1 (stereo not drawn)	2	9	52*	nt	-5	-1	+	+
CCOc1ccc(-c2c(C(=O)N/N=C/c3ccc(C)o3)nnn2-c2nonc2N)cc1	2	23	-1	-8	0	-1	nt	nt
CN1CCN(CCNC(=O)c2ccc3nc(-c4ccc(F)cc4)c(-c4ccc(F)cc4)nc3c2)CC1	-2	6	58*	-12	1	1	19	6	GDH-TPI dose=3.4*
CC1CCN(C(=O)COc2ccccc2F)CC1	0	8	0	12	-1	1	nt	nt
CN1c2ccccc2N(C)C1(C)c1cccc2ccccc12	0	12	8	-8	58	13	nt	nt
O=C(NC1CCCCC1)c1ccc2[nH]c(=O)c(=O)[nH]c2c1	-2	11	41*	1	-7	1	15	8	GDH-TPI dose=4.3*
CCOC(=O)C1C2C=CC(CC2)N1c1ccccc1 (stereo not drawn)	-1	4	2	9	-6	-4	nt	nt
COc1ccccc1C(=O)Nc1ccnn1C1CCN(C/C=C/c2ccccc2)CC1	-1	-5	-3	5	4	0	nt	nt
CC(Oc1cc2oc(=O)c3c(c2cc1Cl)CCC3)C(=O)NCc1cccnc1 (stereo not drawn)	-3	6	25	-2	-3	0	nt	nt
SMILES	UGM FP inh	GDH-TPI counter-1	FBA Mtb inh	Rv3671c protease	Mtb betalactam	RecA splice inh	Mtb FBA inh conf	GDH-TPI counter-2	others
CSc1ccc(CN2CCN(C(=O)c3ccc([N+](=O)[O-])cc3)CC2)cc1	0	5	2	9	-7	nt	nt	nt
CC(=O)C1=C(O)C(=O)N(c2ccc(O)cc2)C1c1ccc(F)cc1 (stereo not drawn)	0	11	0	1	-4	4	nt	nt
COc1ccc(OC)c(NC(=O)CNC(c2ccccc2)c2ccccc2)c1	2	5	3	-15	2	6	nt	nt
CCOC(=O)c1c(N)n(-c2ccc(N)cc2)c2nc3ccccc3nc12	-1	25	3	1	1	2	nt	nt
O=C(NCCN1CCOCC1)c1cc(-c2ccco2)on1	2	10	2	0	-6	-1	nt	nt
CCOC(=O)C1CC(c2ccccc2)=NN1c1ccccc1 (stereo not drawn)	nt	23	72*	nt	nt	nt	35*	28*
CCc1cccc(C)c1NC(=O)c1cccnc1	1	6	2	0	2	-2	nt	nt
COC(=O)C1(C)Nc2ccccc2C(=O)N1c1ccccc1OC (stereo not drawn)	-4	9	29*	1	5	1	86*	56*
CCc1nnc(NS(=O)(=O)c2ccc(NC(=O)/C=C/c3ccc(F)cc3)cc2)s1	2	12	-3	-10	30	3	nt	nt
CCOc1ccc(-c2noc(=O)[nH]2)cc1	2	0	-2	-3	0	0	nt	nt
Cc1cc(C)n(-c2nc(NCC(C)O)c3c4c(sc3n2)COC(C)(C)C4)n1 (stereo not drawn)	2	5	56*	-7	12	-2	75*	64*
CC(=O)Nc1ccc2nc(-c3ccncc3)[nH]c2c1	-1	12	32*	4	-9	0	+	+
NS(=O)(=O)c1ccc(CNC(=O)c2cc(-c3cccs3)nc3ccccc23)cc1	-2	12	80*	-11	-3	2	1	2
COc1ccc(CCNC(=O)Nc2ccc3c(c2)c(=O)n(C)n3Cc2ccc(Cl)cc2)cc1OC	nt	-2	88*	nt	nt	nt	29*	28*
CC(C)OCCCn1c(=N)c(C(N)=S)cc2c(=O)n3ccccc3nc21	3	8	71*	-4	7	-328	92*	81*
C/C(=N\N=C\c1ccc(N(C)C)cc1)c1cccc([N+](=O)[O-])c1	0	25	-4	-5	6	-3	nt	nt
COc1ccc(N2CCN(C(=O)C3COc4ccccc4O3)CC2)cc1 (stereo not drawn)	-1	-8	-2	3	-11	0	nt	nt
